Source: PubChem (Broad Institute)
Hits are enriched below; roughly 2.2% of the tested compounds scored in any of these assays.
LMP1 NFkB inh = reduces LMP1-driven NF-kappaB luciferase signal; LMP1-induced NF-kappaB luciferase reporter cells, luminescence; inhibition, % at 12.5 µM; actives 0.69% (n = 350,000); AID 504558; in the data active = inhibition above about 41%;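 note: 0% = neutral control wells and 100% = reference inhibitor control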
PAX8 inh HTS = PAX8 transcriptional activity inhibition; RMG-I TPO-luciferase reporter, SteadyGlo, 24 h; inhibition, % at 12.6 µM; actives 1.2% (n = 360,000);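 active = mean replicate inhibition at least 60% with every replicate also reaching 60%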;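 note: luciferase light reporting Pax8 driven TPO promoter activity; plate controls were median of neutral control wells for no effect and mitoxantrone controls for full effect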
LGR2 inh = Drosophila LGR2 receptor signaling inhibition; HEK293 LGR2, CRE-luciferase, bursicon-stimulated, 4 h; inhibition, % at 9.99 µM; actives 0.35% (n = 380,000); AID 720647;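 active = drop in luminescence signal, shown as inhibition above about 50% in the replicate tests, limit read from the data, passing the limit was not always enough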;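 note: agonist challenge used bursicon conditioned medium at about half maximal strength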
Shn3 3UTR inh = inhibitors of Schnurri-3 3'UTR reporter in osteoblasts | actives 0.52% (n = 360,000) | Clone20 osteoblast Shn3 3'UTR firefly luciferase, 24 h | AID 588674 | inhibition, % at 12.5 µM;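 active = mean inhibition of at least 75% with every replicate also reaching 75%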;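 note: 0% = median of neutral control wells and 100% = pilot-screen positive control compound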
EWS-Fli block = blocks EWS/Fli oncoprotein-driven transcription. A673 NR0B1-luciferase reporter, viability-normalised. inhibition, % at 12.6 µM. actives 0.67% (n = 350,000). AID 651661;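 active = mean inhibition of at least 50% after viability correction, with every replicate also passing that limit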;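 note: firefly luciferase signal divided by Alamar Blue viability fluorescence both relative to DMSO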
TRPM1 prom inh = MITF TRPM1 promoter inhibition in SK-MEL-5 cells; inhibition, % at 12.5 µM; actives 0.83% (n = 330,000); SK-MEL-5 TRPM1 promoter luciferase, 24 h;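 active = mean inhibition across replicates of 60% or more, whatever share of single replicates reaches that level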
Numbers without * were called inactive; ? = inconclusive; . = not tested or not shown.

SMILES | LMP1 NFkB inh | PAX8 inh HTS | LGR2 inh | Shn3 3UTR inh | EWS-Fli block | TRPM1 prom inh
CCCCCc1ccc(OCCCC[n+]2cccc(C)c2)c(CCCCC)c1 | 16 | 94* | ? | 79 | 33 | 79*
Cc1cc(NC(=O)c2ccc3c(c2)OCCO3)ccc1NC(=O)c1cc2ccccc2o1 | 7 | -16 | ? | 13 | -52 | -38
CCCCN1C(C)=CC(=C2C(=O)c3ccccc3C2=O)C=C1C | 4 | -2 | 60* | 15 | -51 | 9
Cc1ccc(S(=O)(=O)NC(CC(C)C)C(=O)NCC(c2ccco2)N2CCCCC2)cc1 (configuration not stated) | 49* | . | . | 47 | . | 59
COc1ccc2c3c(n(C)c2c1)[C@H](CO)N(C(C)=O)CC31CCN(C(=O)NC(C)C)CC1 | . | . | -6 | . | -9 | .
C[C@H](CO)N1C[C@H](C)[C@@H](CN(C)Cc2ccc(C(=O)Nc3ccccc3N)cc2)Oc2ccc(N(C)C)cc2C1=O | . | 29 | 16 | . | ? | .
CCCC(=O)Nc1ccc2c(c1)C(=O)N(C)C[C@@H](OC)[C@@H](C)CN(C(=O)CC)[C@@H](C)CO2 | . | . | -4 | . | 6 | .
COc1cccc(C(=O)Nc2ccc3c(c2)C(=O)N(C)C[C@H](OC)[C@@H](C)CN(C)[C@H](C)CO3)c1 | . | . | 1 | . | 7 | .
Cc1ccc(/C=C2\SC(=S)N(CCCC(=O)NC3CCCC3)C2=O)cc1 | 55* | 25 | -5 | 34 | . | 76*
CCc1ccc(NC(=O)c2cnn3ccccc23)cc1 | 35 | 82* | . | 20 | 71* | 51
c1ccc(COc2cccc(-c3cc4nc(NCCc5ccncc5)ccn4n3)c2)cc1 | . | 7 | 45 | 2 | -4 | .
CC(=O)Oc1cc(C(=O)OCC(=O)NC23CC4CC(CC(C4)C2)C3)cc(OC(C)=O)c1OC(C)=O | -6 | 28 | -20 | 91* | 22 | -3
O=C1/C(=C/c2cccnc2)SC(=S)N1C1CCS(=O)(=O)C1 (configuration not stated) | 7 | . | ? | -24 | . | 23
O=C(C1=C[C@@H](c2ccc3c(c2)OCO3)C[C@@H](OCc2ccc(CO)cc2)O1)N1CCN(Cc2ccccc2)CC1 | . | -1 | . | . | -3 | .
C[n+]1c2n(c3ccccc31)N=C(c1ccccc1)CS2 | -4 | 28 | -20 | 20 | 28 | 19
CCC(C)(C)c1ccc(Oc2ccc(N)cc2)cc1 | 51* | ? | . | 88* | 65* | 98*
CC(C)(C)C(=O)NC(=S)NNC(=O)c1sc2ccccc2c1Cl | 57* | . | . | 91* | . | 80*
CCC(=O)Nc1ccc2c(c1)C(=O)N(C)[C@@H]1CC[C@H](CC(=O)NCCCN(C)C)O[C@H]1CO2 | . | -41 | -8 | . | -8 | .
CCN(CC)CCNc1ncnc2c1sc1nc(N3CCOCC3)c3c(c12)CC(C)(C)SC3 | -4 | 16 | . | 22 | . | -6
COc1cccc(-c2nc3ccccc3s2)c1O | -10 | -36 | 53* | 4 | -124 | -19
Cc1ccc(C(=O)CSc2nnc3ccccn23)c(C)c1 | -3 | -41 | 30 | -25 | 0 | -11
COc1ccc(-n2nc3c(N4CCC(C(=O)NCc5ccco5)CC4)nnc(C)c3c2C)cc1 | 3 | . | . | 11 | . | 0
CC(C)CC#Cc1ccc([C@H]2[C@@H](CO)N3C(=O)CN(C(=O)c4ccccn4)C[C@@H]23)cc1 | . | . | 6 | . | -12 | .
C=CCNC(=O)[C@@H]1[C@H]2C(=O)O[C@H](c3ccccc3)[C@H](c3ccccc3)N2[C@H](c2ccccc2OCCO)[C@@]12C(=O)N(C(=O)OCCOC)c1ccccc12 | . | 87* | . | . | 7 | .
COc1ccc(CCNc2c(C)c(C)nc3ncnn23)cc1 | 12 | . | 11 | 81* | 16 | 22
SMILES | LMP1 NFkB inh | PAX8 inh HTS | LGR2 inh | Shn3 3UTR inh | EWS-Fli block | TRPM1 prom inh
O=C1N(Cc2ccccc2)Cc2ccccc2[C@H]2OC(c3ccc(OCCCO)cc3)=N[C@@]12Cc1ccccc1 | . | . | . | . | 12 | .
CC(C)NC(=O)Nc1ccc2c(c1)C(=O)N([C@@H](C)CO)C[C@H](C)[C@@H](CN(C)S(=O)(=O)c1cccs1)O2 | . | . | 3 | . | 0 | .
O=C(c1cc([N+](=O)[O-])ccc1Cl)N1CCN(c2ccc([N+](=O)[O-])cc2)CC1 | 6 | 70* | -14 | -2 | 12 | -3
CC(C)(C)c1ccc(-c2cn(-c3ccc(Br)cc3)c3[n+]2CCCS3)cc1 | 28 | 95* | 19 | 80 | 39 | 90*
CC1=C/C(=N\NC(=S)Nc2cccnc2)CC(C)(C)C1 | 9 | 12 | -6 | 60 | 29 | 62*
Cc1cc(C(=O)Nc2cccc(C(=O)O)c2)c(C)o1 | -6 | . | . | -16 | . | 7
CCn1c(SC(C)C(=O)OC)nnc1-c1c[nH]c2ccccc12 (configuration not stated) | 75* | 4 | 3 | -5 | 5 | 9
CCOc1ccc(C(=O)Nc2cc(C)on2)cc1 | 5 | . | . | -20 | . | -25
O=C(NC1CC1)C1CCN(S(=O)(=O)c2ccc(Cl)c([N+](=O)[O-])c2)CC1 | -16 | 51 | 12 | 0 | 50 | 75*
CCCCCc1cc(=O)oc2c(C(CCN3CCCC(C)C3)c3cc(OC)c(OC)c(OC)c3)c(OC)cc(OC)c12 (configuration not stated) | 21 | . | . | 39 | . | 73*
Cc1ccc(CNC(=O)C2CC(c3cc(C(F)(F)F)cc(C(F)(F)F)c3)=NO2)o1 (configuration not stated) | -4 | 1 | 2 | -10 | 54* | 21
CCN(CC)S(=O)(=O)c1ccc(N2CCOCC2)c(NC(=O)c2nn(C(C)C)c(=O)c3ccccc23)c1 | -17 | 10 | 5 | 86* | 9 | .
CCCC(=O)N1CCN(c2ccc(NC(=O)c3ccc([N+](=O)[O-])o3)cc2)CC1 | -29 | 90* | 18 | 44 | 58* | 89*
COc1ccc(CN(C)C[C@@H]2OCCCC[C@H](C)Oc3ccc(NS(=O)(=O)c4ccc(C)cc4)cc3C(=O)N([C@H](C)CO)C[C@H]2C)cc1 | . | 82* | 14 | . | 11 | .
COCC(=O)N1CC2(CCN(C(=O)CN3CCOCC3)CC2)c2c([nH]c3cc(OC)ccc23)[C@@H]1CO | . | . | -2 | . | 7 | .
COc1ccc(S(=O)(=O)N(C)C[C@@H]2OCCCC[C@@H](C)Oc3ccc(NC(=O)CCC(F)(F)F)cc3C(=O)N([C@@H](C)CO)C[C@@H]2C)cc1 | . | 8 | 2 | . | 6 | .
CO[C@@H]1CN(C)C(=O)c2cc(NS(C)(=O)=O)ccc2OC[C@@H](C)NC[C@H]1C | . | 10 | -8 | . | -4 | .
CCCN(C)C[C@@H]1Oc2cc(-c3cccc(F)c3)ccc2S(=O)(=O)N([C@@H](C)CO)C[C@@H]1C | . | 6 | -10 | . | -1 | .
COCC(=O)N(C)C[C@@H]1Oc2ncc(Br)cc2C(=O)N([C@H](C)CO)C[C@@H]1C | . | -12 | -6 | . | -11 | .
O=C1/C(=C/c2ccccc2F)SC(=S)N1CCC(=O)N1CCCCC1CCO (configuration not stated) | 5 | 45 | 20 | -19 | . | 14
Cc1ccc(S(=O)(=O)Nc2ccc3c(c2)C(=O)N([C@H](C)CO)C[C@@H](C)[C@H](CN(C)C(=O)C2CCCCC2)OCCCC[C@@H](C)O3)cc1 | . | 25 | -6 | . | 8 | .
C/C=C/c1ccc2c(c1)O[C@H](CN(C)Cc1cccc(F)c1)[C@@H](C)CN([C@H](C)CO)S2(=O)=O | . | . | -1 | . | 20 | .
